According to PubChem BioAssay AID540259 (Broad Institute, 2011):
Potency and affinity values are given separately. The source made the active and inactive calls.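 How the source made its calls: active means cell killing, meaning signal decrease, with fitted half-maximal dose at or below ten times the top valid tested dose; inconclusive means poor fit, or flat curve with 30 to 70% signal loss; inactive means the rest.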

Experiment: ATP-based viability loss in HeLa cells – cell-based, CellTiter-Glo luminescence, cherry-pick samples, cytotoxicity control for MITF activator project, dose response (AID 540259)
Settings: 24 h; series mostly up to 35 µM

| SMILES | outcome |
| --- | --- |
| C=CCN=C1S/C(=C\c2ccc(N(C)C)cc2)C(=O)N1CC=C | inactive |
| CN(c1ccccc1)c1nc2ccsc2c(=O)s1 | inactive |
| COc1ccc(C2Nc3ccccc3C(=O)N2c2ccc(C)cc2)cc1Cn1nnc2ccccc21 (stereo unspecified) | inactive |
| CCCCc1ccc(Nc2ncnc3nc[nH]c23)cc1 | inactive |
| O=C(NCCSc1ccccn1)c1ccc(Cl)cc1Cl | inactive |
| Cc1cccc(Nc2nc3c(s2)CCCC3)c1 | inactive |
| CC(C)CNC(=O)C1CCN(Cc2ccc(OCc3ccccc3)cc2)CC1 | inactive |
| COc1ccc(-c2ccc(C(=O)C3CC3)cc2)cc1 | inactive |
| CCN(CC)S(=O)(=O)c1cc(C(=O)Nc2cc(C)[nH]n2)ccc1Cl | inactive |
| COc1ccc(/C(N)=N/OC(=O)c2cccs2)cc1OC | inactive |
| O=c1c2ccccc2oc2cc(NCCCn3ccnc3)ccc12 | inactive |
| c1ccc(-c2noc(CCC3CCCC3)n2)cc1 | inactive |
| Nc1ncccc1OCc1ccc(Br)cc1 | inactive |
| Clc1ccc(-n2nnc(-c3ncc[nH]3)n2)cc1Cl | inactive |
| COc1cc(/C=C/c2noc(-c3ccccc3O)n2)ccc1OC(C)=O | inactive |
| CNC(=O)C(=O)Nc1nc(C23CC4CC(CC(C4)C2)C3)cs1 | inactive |
| c1cnc(Nc2nc(-c3ccc4ccccc4c3)cs2)nc1 | inactive |
| COc1ccc(-c2nnc(SCc3ccccc3)n2N)cc1 | inactive |
| Cn1cc(Br)c(C(=O)Nc2sc3c(c2C(N)=O)CCCC3)n1 | inactive |
| COc1ccc2cc(-c3csc(-c4cccnc4)n3)ccc2c1 | inactive |
| O=C(OCc1csc(-c2ccccc2)n1)c1ccc(O)cc1 | inactive |
